PubChem BioAssay AID1159580 (chemical genetic matrix, 2015)
Several values for one entry are separate records, joined by “and”; a condition that tells them apart may be missing. Equal entries are not always repeated. About 2,000 (36%) of roughly 5,500 compounds were called active. Roughly 18% stayed inconclusive and do not appear here. No stated cut-off is given here; in the data, active means normalized growth mostly below about 0.91 (no sharp cut-off); inconclusive means no clear call, values can overlap the other calls; inactive means mostly above about 0.92. The list shows a part of the results.

Assay: chemical genetic growth profiling, strain panel (AID 1159580);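 further: tested at 20 µM; growth read once vehicle control cultures reached saturation at 30 °C; 1 = growth at the plate median or of vehicle wells; lower values mean less growth of the strain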
Settings: S. cerevisiae deletion strains, growth OD

Measured: normalized growth

C=C(C)[C@H]1COc2cc3oc(=O)ccc3cc2O1
active: locus YAL021C, strain ccr4, hits give low values 0.52 | locus YAL026C, strain drs2, hits give low values 0.51 | locus YBL061C, strain skt5, hits give low values 0.213 | locus YBR009C, strain hhf1, hits give low values 0.811 | locus YBR021W, strain FUR4, hits give low values 0.116 | locus YBR023C, strain chs3, hits give low values 0.339 | locus YBR231C, strain swc5, hits give low values 0.786 | locus YBR279W, strain paf1, hits give low values 0.931 | locus YCL011C, strain gbp2, hits give low values 0.852 | locus YCL016C, strain dcc1, hits give low values 0.736 | locus YCL029C, strain bik1, hits give low values 0.72 | locus YCL061C, strain MRC1, hits give low values 0.793 | locus YCL069W, strain vba3, hits give low values 0.783 | locus YCR088W, strain abp1, hits give low values 0.814 | locus YDL035C, strain GPR1, hits give low values 0.491 | locus YDL074C, strain BRE1, hits give low values 0.465 | locus YDL101C, strain DUN1, hits give low values 0.36 | locus YDL192W, strain arf1, hits give low values 0.111 | locus YDR069C, strain doa4, hits give low values 0.888 | locus YDR101C, strain arx1, hits give low values 0.724 | locus YDR137W, strain rgp1, hits give low values 0.279 | locus YDR150W, strain NUM1, hits give low values 0.53 | locus YDR162C, strain NBP2, hits give low values 0.0606 | locus YDR318W, strain mcm21, hits give low values 0.62 | locus YDR335W, strain msn5, hits give low values 0.857 | locus YDR388W, hits give low values 0.515 | locus YDR502C, strain sam2, hits give low values 0.387 | locus YEL003W, strain gim4, hits give low values 0.911 | locus YEL061C, strain CIN8 (second series), hits give low values 0.447 | locus YER015W, strain faa2, hits give low values 0.9 | locus YER016W, strain bim1, hits give low values 0.791 | locus YER110C, hits give low values 0.747 | locus YER155C, strain BEM2 (second series), hits give low values 0.444 | locus YER155C, strain BEM2, hits give low values 0.879 | locus YER167W, strain BCK2, hits give low values 0.671 | locus YGL086W, strain mad1, hits give low values 0.578 | locus YGL240W, strain doc1, hits give low values 0.756 | locus YGL248W, strain PDE1, hits give low values 0.385 | locus YGL253W, strain hxk2, hits give low values 0.466 | locus YGR135W, strain pre9, hits give low values 0.574 | locus YGR252W, strain gcn5, hits give low values 0.28 | locus YHR013C, strain ard1, hits give low values 0.692 | locus YHR030C, strain SLT2, hits give low values 0.272 | locus YHR129C, strain ARP1, hits give low values 0.554 | locus YHR142W, strain chs7, hits give low values 0.148 | locus YHR200W, strain rpn10, hits give low values 0.572 | locus YIL066C, strain RNR3, hits give low values 0.407 | locus YIL073C, strain SPO22, hits give low values 0.16 | locus YIL125W, strain kgd1, hits give low values 0.916 | locus YIR030C, strain dcg1, hits give low values 0.819 | locus YJL092W, strain hpr5, hits give low values 0.903 | locus YJL095W, strain BCK1 (second series), hits give low values 0.107 | locus YJL095W, strain BCK1, hits give low values 0.0661 and 0.314 | locus YJL129C, strain trk1, hits give low values 0.452 | locus YJL164C, strain tpk1, hits give low values 0.871 | locus YJL166W, strain qcr8, hits give low values 0.662 | locus YJL168C, strain set2, hits give low values 0.887 | locus YJL187C, strain SWE1 (second series), hits give low values 0.635 | locus YJL187C, strain SWE1, hits give low values 0.886 | locus YJR043C, strain POL32, hits give low values 0.249 | locus YKL160W, strain elf1, hits give low values 0.749 | locus YKR001C, strain vps1, hits give low values 0.0831 | locus YLL001W, strain dnm1, hits give low values 0.868 | locus YLR039C, strain RIC1, hits give low values 0.12 | locus YLR058C, strain SHM2, hits give low values 0.571 | locus YLR102C, strain apc9, hits give low values 0.863 | locus YLR221C, strain rsa3, hits give low values 0.898 | locus YLR258W, strain gsy2, hits give low values 0.902 | locus YLR262C, strain YPT6 (second series), hits give low values 0.23 | locus YLR262C, strain YPT6, hits give low values 0.166 | locus YLR268W, strain sec22, hits give low values 0.597 | locus YLR320W, strain mms22, hits give low values 0.75 | locus YLR330W, strain CHS5, hits give low values 0.0549 | locus YLR342W, strain FKS1 (second series), hits give low values 0.075 | locus YLR342W, strain FKS1, hits give low values 0.0723 | locus YLR357W, strain rsc2, hits give low values 0.538 | locus YLR370C, strain arc18, hits give low values 0.657 | locus YLR371W, strain rom2, hits give low values 0.123 | locus YLR418C, strain cdc73, hits give low values 0.18 | locus YML016C, strain PPZ1, hits give low values 0.548 | locus YML032C, strain rad52, hits give low values 0.555 | locus YML124C, strain tub3, hits give low values 0.805 | locus YMR058W, strain fet3, hits give low values 0.838 | locus YMR078C, strain ctf18, hits give low values 0.871 | locus YMR205C, strain PFK2, hits give low values 0.776 | locus YMR223W, strain ubp8, hits give low values 0.514 | locus YMR231W, strain pep5, hits give low values 0.114 | locus YMR307W, strain GAS1, hits give low values 0.192 | locus YNL067W, strain RPL9B, hits give low values 0.841 | locus YNL071W, strain lat1, hits give low values 0.827 | locus YNL153C, strain GIM3, hits give low values 0.223 | locus YNL233W, strain BNI4, hits give low values 0.408 | locus YNL271C, strain bni1, hits give low values 0.846 | locus YNL298W, strain CLA4, hits give low values 0.839 | locus YNL307C, strain MCK1, hits give low values 0.37 | locus YNR052C, strain pop2, hits give low values 0.273 | locus YOL147C, strain pex11, hits give low values 0.757 | locus YOR061W, strain CKA2, hits give low values 0.135 | locus YOR069W, strain VPS5, hits give low values 0.687 | locus YOR070C, strain gyp1, hits give low values 0.736 | locus YOR083W, strain WHI5, hits give low values 0.728 | locus YOR106W, strain vam3, hits give low values 0.387 | locus YOR136W, strain idh2, hits give low values 0.867 | locus YOR144C, strain elg1, hits give low values 0.833 | locus YOR184W, strain ser1, hits give low values 0.387 | locus YOR265W, strain rbl2, hits give low values 0.881 | locus YOR270C, strain vph1, hits give low values 0.374 | locus YPL051W, strain arl3, hits give low values 0.232 | locus YPL078C, strain atp4, hits give low values 0.755 | locus YPL106C, strain sse1, hits give low values 0.709 | locus YPL241C, strain CIN2, hits give low values 0.286 | locus YPR119W, strain clb2, hits give low values 0.354 | locus YPR163C, strain tif3, hits give low values 0.889 | locus YPR167C, strain met16, hits give low values 0.766 | strain wtn01, hits give low values 0.468
inactive: locus YAL030W, strain snc1, hits give low values 0.933 | locus YBR171W, strain sec66, hits give low values 0.938 | locus YBR229C, strain ROT2, hits give low values 0.956 | locus YDL005C, strain med2, hits give low values 0.959 | locus YDL040C, strain nat1, hits give low values 0.957 | locus YDL185W, strain tfp1, hits give low values 0.924 | locus YDR001C, strain nth1, hits give low values 0.956 | locus YDR159W, strain sac3, hits give low values 0.905 | locus YDR195W, strain ref2 1.05 | locus YDR297W, strain sur2, hits give low values 0.956 | locus YDR334W, strain swr1, hits give low values 0.921 | locus YDR392W, strain spt3, hits give low values 0.775 | locus YEL037C, strain rad23, hits give low values 0.956 | locus YER111C, strain swi4, hits give low values 0.961 | locus YFR010W, strain ubp6, hits give low values 0.945 | locus YGL078C, strain dbp3, hits give low values 0.993 | locus YGL167C, strain pmr1, hits give low values 0.995 | locus YGL173C, strain kem1, hits give low values 0.906 | locus YGL227W, strain vid30, hits give low values 0.932 | locus YHR027C, strain rpn1, hits give low values 0.929 | locus YHR079C, strain IRE1 (second series), hits give low values 0.967 | locus YHR079C, strain IRE1, hits give low values 1.01 | locus YHR094C, strain hxt1, hits give low values 0.948 | locus YJL115W, strain asf1, hits give low values 0.977 | locus YJL134W, strain LCB3, hits give low values 0.934 | locus YJL154C, strain vps35, hits give low values 0.958 | locus YJR066W, strain TOR1, hits give low values 0.926 | locus YKL009W, strain mrt4, hits give low values 0.965 | locus YKL068W, hits give low values 0.985 | locus YKL085W, strain MDH1 (second series), hits give low values 0.972 | locus YKL085W, strain MDH1, hits give low values 0.972 | locus YKR026C, strain gcn3, hits give low values 0.979 | locus YKR091W, strain srl3, hits give low values 0.973 | locus YLL026W, hits give low values 0.966 | locus YLL041C, strain sdh2, hits give low values 0.989 | locus YLR027C, strain aat2, hits give low values 0.935 | locus YLR113W, strain HOG1, hits give low values 0.996 | locus YLR384C, strain iki3, hits give low values 0.993 | locus YML120C, strain ndi1, hits give low values 0.972 | locus YMR125W, strain sto1, hits give low values 0.982 | locus YMR129W, hits give low values 0.989 | locus YNL183C, strain NPR1, hits give low values 0.925 | locus YNL209W, strain ssb2, hits give low values 0.93 | locus YNL248C, strain rpa49, hits give low values 0.932 | locus YNL250W, strain rad50, hits give low values 0.995 | locus YNL322C, strain KRE1 (second series), hits give low values 0.918 | locus YNR049C, strain mso1, hits give low values 0.923 | locus YOL012C, strain htz1 0.694 | locus YOR001W, strain rrp6, hits give low values 0.956 | locus YOR080W, strain dia2, hits give low values 0.921 | locus YOR231W, strain MKK1, hits give low values 0.978 | locus YOR290C, strain snf2, hits give low values 0.888 | locus YOR316C, strain cot1, hits give low values 0.991 | locus YPL240C, strain hsp82, hits give low values 0.966 | locus YPL256C, strain CLN2, hits give low values 1.03 | locus YPR141C, strain kar3, hits give low values 0.988
